Experiments:
Assay in all cases: PBM binding z-score (relative to random genomic background probes); higher = stronger binding; sequences stand for … in GC…GCGATTGACAGCGTAGAATGAAGG
[1] = tested on: FXR:RXRa (NR concentration 270 nM, RXRa partner concentration 90 nM)
Summary of the method: (§1)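 Probes were double-stranded and carried 34-nt variable regions with direct-repeat seeds, single-nucleotide variants, half-site ablations and random human genomic background sequences, printed on custom Agilent 4×180K protein-binding microarrays. Arrays were incubated 1 h with ligand-free nuclear receptor dimers in PBS pH 7.4, 2% milk, 0.02% Triton X-100, 1 mM DTT, 0.2 mg/mL BSA and 0.4 mg/ml salmon testes DNA. Antibodies against each partner (one per run) detected binding, and scanned fluorescence was regression-normalized. Binding z-scores use the random background probes as reference.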

[2] = tested on: LXRa:RXRa (NR concentration 270 nM, RXRa partner concentration 90 nM)
Summary of the method: as §1

[3] = tested on: LXRa homodimer (NR concentration 270 nM)
Summary of the method: as §1

[4] = tested on: LXRb:RXRa (NR concentration 270 nM, RXRa partner concentration 90 nM)
Summary of the method: as §1

[5] = tested on: LXRb homodimer (NR concentration 270 nM)
Summary of the method: as §1

[6] = tested on: PPARa:RXRa (NR concentration 270 nM, RXRa partner concentration 90 nM)
Summary of the method: as §1

[7] = tested on: PPARg:RXRa (NR concentration 180 nM, RXRa partner concentration 90 nM)
Summary of the method: as §1

[8] = tested on: PPARg:RXRa 270nM:90nM, anti-RXR (NR concentration 270 nM, RXRa partner concentration 90 nM)
Summary of the method: as §1

[9] = tested on: PPARg:RXRa 30nM:10nM, anti-RXR (NR concentration 30 nM, RXRa partner concentration 10 nM)
Summary of the method: as §1

[10] = tested on: PPARg:RXRa 90nM:30nM, anti-RXR (NR concentration 90 nM, RXRa partner concentration 30 nM)
Summary of the method: as §1

Sequence	PBM binding z-score [1]	PBM binding z-score [2]	PBM binding z-score [3]	PBM binding z-score [4]	PBM binding z-score [5]	PBM binding z-score [6]	PBM binding z-score [7]	PBM binding z-score [8]	PBM binding z-score [9]	PBM binding z-score [10]
CGAACTAGGTCATTGACAGTACAGTGAATAGTAA	4.63	2.68	0.32	2.02	0.232	4.98	7.68	6.38	3.77	5.67
TGAATGAGGTTATAAGGTCAGGGAACGTTGCAAA	5.12	4.24	0.615	3.38	0.153	5.17	5.07	5.43	2.33	4.46
GCATATAGGTAATACAAGGTGAAAGTACGATTGT	0.899	2.24	0.263	0.874	-0.16	1.82	1.98	1.86	0.776	1.17
ACTCGGAGGACACAGGTCAGAGCTACGCCAGTGA	1.4	1.18	0.294	0.96	-0.518	2.18	2.85	3.06	1.09	2.71
CAAATTAGGTCACAGAGGTCAAAGTCCGTGCGTA	7.48	6.57	7.83	6.26	2.94	6.44	9.76	8.05	6.42	8.29
CCTTACGCGTCACGAGGTTATAGCACGACGAGCG	0.529	0.868	0.107	0.95	0.329	1.44	1.08	0.331	-0.172	-0.00609
ATCGAAAGGTCGACGAGGTGAGTAGACACCGTTT	4.89	3.41	-0.158	2.75	0.205	4.45	3.11	3.63	1.22	2.45
TCGAGTAAGTTACCAATGGGGCATTCAGCTTTCT	-0.407	-0.177	-0.53	0.203	-0.792	0.13	-0.296	0.61	0.958	0.917
TAGCCCAGGTCATTGGGCCAGTATAGTACGCATC	4.84	3.77	0.677	2.25	-0.127	4.22	3.72	3.93	0.844	2.6
GCTCGGAGGACAAGGTAAGAGCTTTGTCCGTAGA	-0.326	-0.633	-0.985	-0.8	-1.57	-0.331	-0.742	-0.267	-0.952	-0.841
AGAATGAGGTTCAGATCAGGGAAACAGAATACAT	0.604	0.299	-0.377	0.614	-0.379	1.14	0.585	-0.121	0.313	0.345
GGAACGAGGGCAAACTTGATAGCATCTGTCGACG	1.14	0.523	-0.0239	0.598	-0.25	2.18	1.54	1.87	0.362	1.16
CCTACTGGGCCAAGATCATTGATCAGTCAAAGCA	-0.667	-0.791	-0.405	-0.59	-1.07	0.131	0.378	0.483	-0.171	0.221
GCTAGCAGGCCATTTGTGTCACTCAATGACGGGC	-0.539	-0.568	-1.12	-1.03	-0.864	-0.398	0.274	-0.38	-0.669	-0.744
ACAGACAGGTGAGTGAAGGTACCTCAGCTGGACG	-0.587	-0.527	-0.687	-0.78	-0.777	-0.49	0.476	-0.227	-0.761	-0.682
AGAATGAGGTTATTCGTAGATCAGGGAAGAAAGT	2.59	2.61	0.0908	1.87	-0.0255	3.43	1.64	1.83	0.552	1.2
TTACCAAGGTTAGCTGAGGTCGTTGATCCAACTC	2.11	4.83	0.313	2.51	-0.743	2.24	-0.0441	0.6	0.0802	0.486
ATATGTAGGTTAAGGGTCCTTCAGGTTGGTTCGC	0.735	1.21	0.278	1.18	0.267	4.59	8.87	8.11	8.31	9.26
TCCAGTTGGTCACGGAGGTCACACACGACGGGTA	3.34	3.57	2.25	3.33	0.101	3.95	3.15	3.83	2.94	3.43
CGAACTAGGTCATTGACAGGACCGTGAATAGTAA	4.32	2.36	0.141	1.66	-0.048	4.62	7.17	6.36	3.72	5.79
GCTCGGAGGAGAAGGTCAGAGCTTTGTCCGTAGA	0.655	0.736	-0.584	0.516	-1.44	1.79	-0.0558	0.967	-0.721	0.353
AGAACGACGGCAATGAGTTGATAGCACGGGTGGC	-0.823	-0.86	-0.973	-1.01	-0.907	-0.728	0.71	-0.672	-0.309	-0.536
CATACAAGGTCAGCTAGGCCAGAGTAGGGACGGC	5.48	4.64	0.878	2.65	0.921	4.45	3.65	3.36	0.947	2.45
TGAATGAGGTTATAATATCAGGGAACGTTGCAAA	1.4	1.31	0.0955	1.38	0.0343	2.68	1.29	1.62	0.724	1.25
TGTCAAAGTTCAAAGGTAACGAAAGTATCCACAC	7.51	6.49	4.27	5.02	1.67	6.08	9.12	7.76	6.04	7.45

Source: the supplement of paper PMC6555819
